# From PubChem BioAssay AID1259343 (VanderVen Lab, College of Veterinary Medicine, Cornell …, 2017)
# Among all 6,200 compounds or so, about 2,900 (47%) were called active. The set was probably picked from earlier hits. The list shows a part of the results. Unmarked numbers belong to inactive results. No stated cut-off is given here; in the data, active means inhibition above about 50%; inactive means the rest.
# Assay: Mycobacterium tuberculosis growth inhibition, primary screen (AID 1259343)
# Conditions: inhibition: at 10 µM, active compounds read high; outcome: 10 uM
row,SMILES,inhibition
1,O=C1CCC(=O)N1OCCOc1cccc(Oc2ccccc2)c1,72% (active)
2,COCCNCc1c(-c2ccccc2)noc1N(C)C1CCCCC1,82.5% (active)
3,CCCc1nc(CN(C)c2nc(C)nc3sccc23)no1,14.1%
4,CSCCC(=O)N1CCC(C(=O)Nc2ccc(Oc3ccccc3F)cc2)CC1,76.3% (active)
5,COc1cccc(OC)c1OCCOc1ccc(Br)cc1Cl,82% (active)
6,CCNC(=S)n1ncc(C(=O)OCC)c1N,-17%
7,NC(=O)COc1cccc(CN2CCCSc3ccccc32)c1,35.4%
8,O=C1N=C(c2ccccc2)OC1=CC=Cc1ccccc1,-12.3%
9,CCCCNC(=O)CSc1nnc(-c2ccc(OCC)cc2)o1,81.2% (active)
10,CC(C)c1nc(CS(=O)(=O)c2nc3cc(Cl)ccc3s2)no1,64.2% (active)
11,CN(Cc1ccsc1)Cc1cc(-c2ccccc2)no1,53.4% (active)
12,CC(C)(CNC(=O)CCc1ccco1)c1ccc(Br)cc1,11.2%
13,O=C(NN=Cc1ccncc1)c1cc(-c2ccc(Cl)s2)[nH]n1,16.5%
14,N[C@H]1CN[C@H](C(=O)N2CC(N3CCCCC3)C2)C1,-19.7%
15,Fc1ccc(-c2nnn(Cc3ccccc3Br)n2)cc1,-14%
16,CCOC(=O)NCC(=O)N(Cc1ccc(C(F)(F)F)cc1)C1CC1,-10.5%
17,O=C(C1c2ccccc2Oc2ccccc21)N(C(=O)N1CCCCC1)c1ccccc1,3.02%
18,O=C(NCCn1nc(-c2cccnc2)ccc1=O)Nc1ccc(C(F)(F)F)cc1,18.6%
19,COc1ccc(C(=O)NC(C)c2ccc(Cl)cc2Cl)cc1 (centres undefined),55.6% (active)
20,Cc1cc(C)c(CN2CCC(CO)(CCOc3ccccc3)CC2)cc1C,17.3%
21,CC(C)CN(CC(=O)Nc1cc(C(C)(C)C)nn1-c1ccc(Cl)c(Cl)c1)C(=O)Nc1ccc(C(F)(F)F)cc1,38.3%
22,CC(C)c1cc(C(=O)N2CCCC(C(=O)c3ccc4ccccc4c3)C2)on1 (centres undefined),15.6%
23,Fc1ccc(CN2CCC(Cc3ccc(-c4ccccc4)cc3)CC2)cc1C(F)(F)F,59% (active)
24,Cc1cc(OCC(=O)Nc2ncn[nH]2)c(C)cc1Br,71.5% (active)
25,CCc1ccc(N2C(=O)C3N=NN(Cc4ccccc4C)C3C2=O)cc1 (centres undefined),76.5% (active)
26,Cn1c(=O)c([N+](=O)[O-])c(N2CCN(CCOc3ccc(Cl)cc3)CC2)c2ccccc21,38.3%

row,SMILES,inhibition
1,O=C1C(=Cc2cc(Br)cs2)COc2ccccc21,63.5% (active)
2,CNC(=O)C(C#N)C(=O)CCc1cccc(OC2CCCC2)c1 (centres undefined),54.1% (active)
3,Cc1cccc(CO[C@]2(C(=O)NCC3CCCO3)CC(OCc3ccc(F)cc3)[C@H](O)[C@H](O)C2)c1 (some centres undefined),-13%
4,CN(C)N=CC=C1CCC(=Cc2ccc(C(F)(F)F)cc2)C1=O,8.26%
5,C=CCn1c(SC(C)c2nc3sc(C)c(C)c3c(=O)[nH]2)nnc1C1CCCCC1 (centres undefined),0.9%
6,CC1CCC(C(C)C)c2[nH]nc(-c3ccccc3O)c21 (centres undefined),4.33%
7,COc1cccc(CN2N=NC3C(=O)N(c4ccc(OC)c(Cl)c4)C(=O)C32)c1 (centres undefined),102% (active)
8,CC(Cc1n[nH]c(=S)o1)c1ccccc1 (centres undefined),36.9%
9,Cc1ccc(NC(=O)NC2CCC(C)CC2)cc1-n1cnnn1 (centres undefined),-21.7%
10,CC(C)N1CCc2c(sc(NC(=O)C3CC3)c2-c2nc3ccccc3s2)C1,0.31%
11,CC(C)c1nc(CNC(=O)c2cc(COc3c(F)cccc3F)on2)cs1,23.3%
12,O=c1[nH]cnc2c1nnn2-c1ccc(OC(F)(F)F)cc1,49.2%
13,O=S(=O)(NCCCNS(=O)(=O)c1ccc(Cl)cc1)c1ccc(Cl)cc1,-18.2%
14,CCOc1ccc(-c2ccc(=O)n(Cc3ccccc3)n2)cc1,41.1%
15,NC(=O)c1ccsc1NC(=O)c1ccc([N+](=O)[O-])s1,-3.4%
16,CC1(C)CC(=O)CC(=NNC(=S)NC2CCCCC2)C1,34.4%
17,CN(C)c1cccc(-c2nc3cc(N)ccc3o2)c1,30.8%
18,O=[N+]([O-])c1cc(S(=O)(=O)Nc2cc(Cl)ccc2-n2cncn2)ccc1Cl,67.4% (active)
19,N#Cc1cccc(OCc2noc(-c3ccsc3)n2)c1,34.2%
20,CCOc1ccc(NC(=O)c2nc(C)n(-c3ccc(Cl)cc3)n2)cc1,94.3% (active)
21,Cc1ccc(-c2cnn3c(NCCOCCO)cc(C(C)(C)C)nc23)cc1,-3.38%
22,C=CCSc1nnc(NC(=O)C2CCCCC2)s1,91.9% (active)
23,O=C(NCCC1=CCCCC1)c1c(O)nc2sccn2c1=O,83.9% (active)
24,C=CCc1ccc(OC(C)C(=O)Nc2ccc(OC)cc2)c(OC)c1 (centres undefined),30.5%
25,CC(C)NS(=O)(=O)Cc1ccc(CNC(=O)Nc2ccc(-c3ccccc3)cc2)cc1,-37.3%
26,CCCc1cc(=O)[nH]c(-n2nc(C)cc2NC(=O)c2ccc(OC)c(OC)c2)n1,102% (active)

row,SMILES,inhibition
1,CC(NC(=O)c1ccc(Br)o1)C1CC2CCC1C2 (centres undefined),37.7%
2,CC1Cc2cc(-c3cc(CO)no3)ccc2O1 (centres undefined),-11.9%
3,Cc1cc(=O)[nH]c(-n2nc(C)cc2NC(=O)C(C)(C)Oc2ccc(Cl)cc2)n1,101% (active)
4,c1cncc(-c2nc(NC3CCCCCCC3)c3ccccc3n2)c1,39.2%
5,N#CC(=Cc1ccc(O)cc1)c1ccc([N+](=O)[O-])cc1,27.9%
6,Cc1cccc(OCCC(=O)Nc2ccc3c(c2)oc(=O)n3C)c1C,15.8%
7,COc1c2ccccc2nc2occc12,89.7% (active)
8,Cc1cc(C(=O)Nc2ccn(-c3ccccc3)n2)c(C)o1,59.6% (active)
9,COc1ccc(-c2cc(CNC(=O)C3CC3)no2)cc1,30.7%
10,FC(F)(F)CCc1ccnc(N[C@@H]2C[C@H]2c2ccccc2)n1,30.5%
11,Fc1ccc(Oc2ccc3c(C4CC4)noc3n2)cc1,6.82%
12,CCOC(=O)CNC(=O)CSc1ncnc2c1nnn2Cc1ccc(F)cc1,-15.9%
13,CC(C)c1ccc(-c2nnn(CC(=O)c3ccc(O)cc3)n2)cc1,55.7% (active)
14,COc1ccc(OCC(=O)Nc2cc(-c3cccs3)nn2-c2nc(C)cc(=O)[nH]2)cc1,99.1% (active)
15,CC1CCc2c(sc(NC(=O)CN3CCOC(C)C3)c2C#N)C1 (centres undefined),30.6%
16,Cc1ccc(C2CC2C(=O)Nc2nc(C)c(SCC#N)s2)s1 (centres undefined),39.7%
17,CCCc1ccc(S(=O)(=O)Nc2ccc(F)cc2C(=O)O)cc1,-3.59%
18,C=CCC(=O)N1CCC(C(=O)Nc2ccc(-c3cccc(C)c3)cc2)CC1,91.9% (active)
19,O=C(NCC1COc2ccccc2O1)N1CCN(c2ccc(F)cc2)CC1 (centres undefined),26.7%
20,COc1ccccc1OCCCCOc1ccc(I)cc1,91.3% (active)
21,O=c1[nH]c(CN2CCCC2c2cccs2)nc2scc(-c3ccco3)c12 (centres undefined),85% (active)
22,O=S(CSc1nc(Br)ns1)c1nc(Br)ns1 (centres undefined),102% (active)
23,O=C(Cc1cc(-c2cc3ccccc3o2)on1)NCCCN1CCOCC1,20.8%
24,Fc1ccc(-c2nnn(CCCc3n[nH]c(Cc4ccccc4)n3)n2)cc1,37.6%
25,O=C1NC(=O)C(=Cc2ccc(F)cc2)S1,-10.1%
26,COc1ccc(OCCN2CCN(c3ccc([N+](=O)[O-])cc3)CC2)cc1,90.8% (active)

row,SMILES,inhibition
1,CN(Cc1nc(-c2ccccc2)no1)Cc1ccnc2ccccc12,-26.1%
2,CCc1ccc(N2C(=O)C3N=NN(Cc4ccc(C)cc4)C3C2=O)cc1 (centres undefined),60.1% (active)
3,Nc1nc(-c2ccc(Cl)s2)cs1,86.7% (active)
4,COc1cc(C(=O)NS(=O)(=O)c2ccc(C#N)cc2)ccc1C,21.9%
5,CC(C(O)c1ccccc1)N(C)C(=O)c1ccccc1 (centres undefined),1.34%
6,FC(F)(F)c1cc(-c2ccc(Cl)cc2)nc(-n2cccn2)n1,61.6% (active)
7,COc1ccc(OCCCCOc2ccccc2)cc1,27.8%
8,CN=c1scc(-c2ccccc2F)n1N=Cc1ccccc1,-1.69%
9,O=C(CSc1ncnc2c1nnn2-c1ccc(F)cc1)OCc1ccccc1,2.43%
10,O=C(O)CC[N+](=O)[O-],98.6% (active)
11,CC(C)COc1ccc(NC(=O)c2nn(C)c(=O)c3ccccc23)cc1Cl,24.1%
12,Cc1ccc(OCC2CN(C(=O)COc3ccccc3C)CCO2)cc1 (centres undefined),75.9% (active)
13,O=C(O)c1cnc(Nc2ccc(F)c(F)c2)c(Cl)c1,30.5%
14,CC(=NCCCn1ccnc1)c1c(-c2ccccc2)[nH]n(-c2nc3ccccc3s2)c1=O,52.5% (active)
15,O=C(CSc1nnc(SCC(=O)c2cccs2)s1)c1cccs1,96.8% (active)
16,CC(=O)c1nnc2c(-c3ccccc3)c(C)nn2c1C,89.5% (active)
17,CCc1cc(=O)[nH]c(-n2nc(C)cc2NC(=O)c2ccc(-c3ccccc3)cc2)n1,103% (active)
18,CC(C)(C)c1csc(-c2cccc(OCC(N)=O)c2)n1,35.2%
19,CC(C)SCC(=O)Nc1cnc2ccccc2c1,92.9% (active)
20,CCN1CCc2c(sc(NC(C)=O)c2-c2nc3ccccc3s2)C1,79.4% (active)
21,Cc1nc(-c2ccc(Cl)cc2)nc(N2CCNCC2)c1C,79.2% (active)
22,COCCOc1nc(-c2ccc(C(F)(F)F)cc2)n(-c2ccc(NC(=O)C(Cl)c3ccccc3)cc2)n1 (centres undefined),19.5%
23,COc1c(Cl)cc(C(=O)NCC(c2cccc(F)c2)N(C)C)cc1Cl (centres undefined),-3.98%
24,N#CC(c1ccccc1)c1cnn(-c2ccccc2)c(=O)c1Cl (centres undefined),101% (active)
25,O=C(NCCC12CC3CC(CC(C3)C1)C2)C12CC3CC(CC(C3)C1)C2,-25.6%
26,COc1ccc2cc(C(=O)C3CCCN(Cc4cccc(C)n4)C3)ccc2c1 (centres undefined),42.4%
